# PubChem BioAssay (Tox21)
# Inconclusive results are not listed. Where a call stands in place of a potency, no number is given. Calls of active or inactive are those of the source. Unless noted, calls follow the shape of the dose curve; as a rule, active = well fitted curve in the direction sought with a large enough effect in the repeat runs; inconclusive = weak or mixed curves; inactive = no such curve, though single readings can be large; an effect the other way counts as inactive or inconclusive.
# Key:
# [1] = qHTS assay to identify small molecule antagonists of the estrogen related receptor (ERR) signaling pathway (AID 1224819; also: nearly all actives have a fitted effect of over 50% in size; also: potency is read from the fitted curve at half-maximal effect)
# Outline: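 qHTS in ERR cells, 2,000/well, 1536 format. Cpd (DMSO) added after 6 h settle, 18 h 37 C. One-Glo luminescence, 30 min RT.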
# [2] = qHTS assay to identify small molecule agonists of the estrogen related receptor (ERR) signaling pathway (AID 1224820); also: potency is read from the fitted curve at half-maximal effect
# Outline: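 After 6 h plating (2,000 cells/well) and 18 h compound treatment at 37 C, ERR cells were lysed with One-Glo and luminescence read after 30 min at room temperature.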
# [3] = system: estrogen-related receptor alpha (ERRalpha) with PGC-1alpha coactivator, human; assay: qHTS assay to identify small molecule antagonists of the estrogen related receptor signaling pathway with the pleiotropic PPARgamma coactivator (PGC) (AID 1224821; calls by dose curve; also: nearly all actives have a fitted effect of over 50% in size; also: potency is read from the fitted curve at half-maximal effect)
# Outline: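 Luminescence from One-Glo luciferase reagent (30 min, room temperature) measured after 18 h compound treatment at 37 °C. Cells carry the PGC/ERR reporter and were seeded 6 h prior to dosing.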
# [4] = qHTS assay to identify small molecule antagonists of the estrogen related receptor signaling pathway with the pleiotropic PPARgamma coactivator (PGC) cell viability counter screen (AID 1224822;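 also: series mostly up to about 46 µM; viability read after 17.5 h compound exposure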)
# Outline: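 Multiplexed viability counter screen run in PGC/ERR cells treated with compounds for 17.5 h at 37 C; live-cell protease signal measured by CellTiter-Fluor fluorescence.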
# [5] = qHTS assay to identify small molecule agonists of the estrogen related receptor signaling pathway with the pleiotropic PPARgamma coactivator (PGC) (AID 1224823); also: potency is read from the fitted curve at half-maximal effect
# Outline: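 Luminescence from One-Glo reagent (30 min, room temperature) was read after 18 h compound treatment at 37 C of PGC/ERR cells plated 6 h beforehand; compounds delivered in DMSO by pin tool.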
Structure (SMILES),Potency [1],Potency [2],Potency [3],Potency [4],Potency [5]
NC(N)=[N+]1CCc2ccccc2C1,inactive,inactive,inactive,inactive,inactive
Cc1cc2c(cc1Cl)N(C(=O)Nc1ccnc3ccccc13)CC2,inactive,inactive,inactive,inactive,inactive
O=[N+]([O-])c1ccc(CSc2ncnc3c2ncn3[C@@H]2O[C@H](CO)C(O)[C@H]2O)cc1 (stereo not given in full),inactive,inactive,inactive,inactive,inactive
CN1CCc2cc(Cl)c(O)cc2[C@@H](c2ccccc2)C1,inactive,inactive,inactive,inactive,inactive
CN1C2CCC1CC(OC(=O)C(O)c1ccccc1)C2 (stereo not given),inactive,inactive,inactive,inactive,inactive
CCC(=O)N1CCN(C(=O)c2ccccc2)CC1,inactive,inactive,inactive,inactive,inactive
O=c1[nH]c(=O)c2nc3ccccc3nc2[nH]1,inactive,inactive,inactive,inactive,inactive
CNc1cc(NS(=O)(=O)c2ccc(N)cc2)nc(NC)n1,inactive,inactive,inactive,inactive,inactive
NCCCCN,inactive,inactive,inactive,inactive,inactive
COc1ccc2c(c1)c(CC(=O)O)c(C)n2C(=O)c1ccccc1,inactive,inactive,inactive,inactive,inactive
CCN(CC)CCOC(=O)c1cc(Cl)c(N)cc1OC,inactive,inactive,inactive,inactive,inactive
O=C1OC(=O)C2C3CCC(O3)C12 (stereo not given),inactive,inactive,inactive,inactive,inactive
Oc1ccc(C2CNCc3sccc32)cc1O (stereo not given),inactive,inactive,inactive,inactive,inactive
Fc1cccc(/C=N/N=C/c2cccc(F)c2)c1,inactive,15.5 µM (active),inactive,inactive,12.3 µM (active)
Nc1ccc(-c2ccc3ccccc3n2)cc1,inactive,2.46 µM (active),inactive,inactive,1.96 µM (active)
O=C(O)CCC/C=C\C[C@@H]1[C@@H](/C=C/[C@H](O)C2Cc3ccccc3C2)[C@@H](F)C[C@@H]1O,inactive,inactive,inactive,inactive,inactive
CCOC(=O)C1=C(O)C(=O)N(Cc2ccccc2)C1,inactive,inactive,inactive,inactive,inactive
NC[C@@H]1O[C@H](c2ccccc2)Cc2c1ccc(O)c2O,inactive,inactive,inactive,inactive,inactive
CCCCCCCCCCCCCCCCCCOC[C@H](COP(=O)([O-])OCC[N+](C)(C)C)OC,inactive,inactive,inactive,inactive,inactive
OC[C@H]1O[C@@H](n2cnc3c(NC4CCCCC4)ncnc32)[C@H](O)[C@@H]1O,inactive,inactive,inactive,inactive,8.74 µM (active)

Structure (SMILES),Potency [1],Potency [2],Potency [3],Potency [4],Potency [5]
O=c1c(O)c(-c2cc(O)c(O)c(O)c2)oc2cc(O)cc(O)c12,inactive,inactive,inactive,inactive,inactive
Cn1cc(C2=C(c3ccc(Cl)cc3Cl)C(=O)NC2=O)c2ccccc21,21.1 µM (active),inactive,inactive,inactive,inactive
O=C(O)C1CCNCC1,inactive,inactive,inactive,inactive,inactive
CC(N)=NCCCC[C@@H](N)C(=O)O,inactive,inactive,inactive,inactive,inactive
S=c1[nH]c(-c2ccccc2)cn1-c1ccccc1,inactive,inactive,inactive,inactive,inactive
C[N+](C)(C)CCOP(=O)(O)OP(=O)([O-])OC[C@H]1O[C@@H](n2ccc(N)nc2=O)[C@H](O)C1O (stereo not given in full),inactive,inactive,inactive,inactive,inactive
O=C(c1ccc(OCCCc2cnc[nH]2)cc1)C1CC1,inactive,inactive,inactive,inactive,inactive
O=C1NC(=O)/C(=C/c2ccc3c(c2)OC(F)(F)O3)S1,inactive,3.16 µM (active),inactive,inactive,inactive
COC1(C2=NCCN2)COc2ccccc2O1 (stereo not given),inactive,inactive,inactive,inactive,inactive
CC(O)C(O)[C@H]1CNc2nc(N)[nH]c(=O)c2N1 (stereo not given in full),inactive,inactive,inactive,inactive,inactive
N=c1ccn2c(n1)O[C@H]1C(O)[C@@H](CO)O[C@H]12 (stereo not given in full),inactive,inactive,inactive,inactive,inactive
CCCCC[C@H](CC(=O)NO)C(=O)N[C@H](C(=O)N1CCC[C@H]1CO)C(C)C,5.11 µM (active),inactive,10.2 µM (active),inactive,inactive
CC1CNCCN1S(=O)(=O)c1cccc2cnccc12 (stereo not given),inactive,inactive,inactive,inactive,inactive
O=C(O)c1cc(=O)c2c(Cl)cc(Cl)cc2[nH]1,inactive,inactive,inactive,inactive,inactive
N#C/C(=C\c1ccc(O)c(O)c1)C(=O)c1ccc(O)c(O)c1,inactive,inactive,inactive,inactive,inactive
CC(=O)O[C@H]1CC2(C)[C@@H](C[C@@H](O)[C@H]3[C@@]4(C)CC[C@@H](O)[C@@H](C)[C@@H]4CC[C@@]32C)C1=C(CCC=C(C)C)C(=O)O (stereo not given in full),inactive,inactive,inactive,inactive,inactive
O=c1cc(-c2ccccc2)oc2c(O)c(O)ccc12,inactive,inactive,inactive,inactive,inactive
C[C@@H](c1ncncc1F)[C@](O)(Cn1cncn1)c1ccc(F)cc1F,inactive,inactive,inactive,inactive,inactive
Nc1nc2c(nc(Br)n2C2OC3COP(=O)(O)O[C@@H]3C2O)c(=O)[nH]1 (stereo not given in full),inactive,inactive,inactive,inactive,inactive
O=c1onc2cnc3ccccc3n12,inactive,inactive,inactive,inactive,inactive

Structure (SMILES),Potency [1],Potency [2],Potency [3],Potency [4],Potency [5]
NOCC(=O)O,inactive,inactive,inactive,inactive,inactive
Brc1ccc([C@H]2CN3CCSC3=N2)cc1,inactive,inactive,inactive,inactive,inactive
O=C(O)/C(=C/c1c(C(=O)O)[nH]c2cc(Cl)cc(Cl)c12)c1ccccc1,inactive,inactive,inactive,inactive,inactive
CCCn1c(=O)c2[nH]c(-c3ccc(S(=O)(=O)O)cc3)nc2n(CCC)c1=O,inactive,inactive,inactive,inactive,inactive
OCC1O[C@H](O)C(Cl)C(O)C1O (stereo not given in full),inactive,inactive,inactive,inactive,inactive
Nc1ncnc2c1ncn2C1CCCO1 (stereo not given),inactive,inactive,inactive,inactive,inactive
CN(CCCOc1ccc(Cc2ccccc2)cc1)CCC(=O)O,inactive,inactive,inactive,inactive,inactive
CS(=O)(=O)c1cccc(CNc2nc(Nc3ccc4c(c3)CCC(=O)N4)ncc2C(F)(F)F)c1,inactive,inactive,inactive,inactive,inactive
CCSC(=N)N,inactive,inactive,inactive,inactive,inactive
O=C(O)C1=CCCNC1,inactive,inactive,inactive,inactive,inactive
[N-]=[N+]=Nc1ccc(C(=O)CSC[C@H](NC(=O)CC[C@H](N)C(=O)O)C(=O)NCC(=O)O)cc1,0.552 µM (active),inactive,inactive,inactive,inactive
Nc1ncnc2n[nH]c(Nc3ccc(F)cc3)c12,inactive,inactive,inactive,inactive,22.8 µM (active)
O=c1onc2n1-c1cc(Br)ccc1OC2,inactive,inactive,inactive,inactive,inactive
CCOC(=O)[C@H](CCc1ccccc1)N[C@@H](C)C(=O)N1[C@H](C(=O)O)C[C@H]2CCCC[C@@H]21,inactive,inactive,inactive,inactive,inactive
N=S(=O)(O)Cc1noc2ccccc12,inactive,inactive,inactive,inactive,inactive
COc1ccc2c(c1)c(CC(=O)O)c(C)n2Cc1ccc(Cl)cc1,inactive,inactive,inactive,inactive,inactive
Cc1cc(Cn2cnc3c2C[C@@H](C(=O)O)N(C(=O)C(c2ccccc2)c2ccccc2)C3)ccc1N,inactive,inactive,inactive,inactive,inactive
Nc1ncnc2c1nc(Br)n2C1OC2COP(=O)(O)O[C@@H]2C1O (stereo not given in full),inactive,inactive,inactive,inactive,inactive
C=CCNc1ncnc2ccc(Br)cc12,9.44 µM (active),inactive,10.2 µM (active),inactive,inactive
